The test system of assay [1] is Plasmodium falciparum Sir2 (PF13_0152, Sir2A). The experiment in a line: Plasmodium falciparum Sir2A binding compounds – biochemical, small-molecule microarray, 635 nm fluorescence, primary screen (AID 1098).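 Note: score merges spot fluorescence intensity with its signal-to-noise ratio.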 To be noted: fluorescence 635 nm, higher = more signal.
A short description of assay [2]: probe aDKK1 binding to arrayed compounds – biochemical, biotinylated probe, 635/667 nm fluorescence, primary screen (AID 1099).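 Note: score merges 667nm spot fluorescence with signal to noise across triplicate slides.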 The settings on record: small-molecule microarray, higher = more signal.
Assay [3] in a line: probe aCHRDL2 binding to arrayed compounds – biochemical, biotinylated probe, 635/667 nm fluorescence, primary screen (AID 1100). To be noted: small-molecule microarray, higher = more signal.
Assay [4] in a line: change in splice reporter luminescence, either direction, cell-based, HEK293, spliceosome inhibition project, primary screen (AID 1101).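 Note: HEK293 cells carrying a splicing-competent luciferase reporter gene; test concentration not given here.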 To be noted: HEK293 splicing luciferase reporter, 24 h, higher = more signal, called active from +8 up or from −8 down. Background: In a reporter assay the amount or activity of a reporter protein is the signal.
For assay [5], the target named is Fibroblast growth factor 10 (Homo sapiens) (UniProt O15520). The assay is described as follows: compounds binding fibroblast growth factor 10 – biochemical, small-molecule microarray, 635 nm fluorescence, primary screen (AID 1102). The settings on record: FGF10 binding, fluorescence 635 nm, higher = more signal.
Chain of Fibroblast growth factor 10 (Homo sapiens) (O15520 whole entry, looked up): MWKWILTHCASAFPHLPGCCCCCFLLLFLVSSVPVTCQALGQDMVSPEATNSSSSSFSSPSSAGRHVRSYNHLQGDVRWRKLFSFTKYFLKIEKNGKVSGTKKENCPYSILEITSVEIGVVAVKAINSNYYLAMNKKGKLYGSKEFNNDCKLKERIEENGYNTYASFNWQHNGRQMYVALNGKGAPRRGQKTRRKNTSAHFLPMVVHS
Assay [6] relates to glycogen synthase kinase-3 (GSK3A per assay name; protocol says GSK3B). The experiment in a line: compounds binding glycogen synthase kinase-3 – biochemical, small-molecule microarray, 635 nm fluorescence, GSK3A, primary screen (AID 1103). Note: the record names both GSK3A and GSK3B. To be noted: fluorescence 635 nm, higher = more signal.
Assay [7] has as its target Epidermal growth factor receptor (Homo sapiens) (UniProt P00533). The assay is described as follows: compounds binding epidermal growth factor receptor – biochemical, small-molecule microarray, 635 nm fluorescence, primary screen (AID 1104).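 Note: score merges 667 nm emission intensity with spot signal to noise over triplicate slides.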 The settings on record: EGFR binding, higher = more signal.
Assay [8] concerns the target Follistatin-related protein 3 (Homo sapiens) (UniProt O95633). The experiment in a line: compounds binding follistatin-related protein 3 – biochemical, small-molecule microarray, 635 nm fluorescence, primary screen (AID 1105).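 Note: score merges emission near 667 nm and signal to noise per printed spot across three slides.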 The settings on record: FSTL3 binding, higher = more signal.
In assay [9] the target is Dickkopf-related protein 1 (Homo sapiens) (UniProt O94907). The assay is described as follows: small molecules binding DKK1 protein – biochemical, small-molecule microarray, 635 nm fluorescence scan, primary screen (AID 1106).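 Note: score merges emission near 667 nm with signal to noise over three replicate slides.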 The settings on record: higher = more signal.
Chain of Dickkopf-related protein 1 (Homo sapiens) (O94907 whole entry, looked up): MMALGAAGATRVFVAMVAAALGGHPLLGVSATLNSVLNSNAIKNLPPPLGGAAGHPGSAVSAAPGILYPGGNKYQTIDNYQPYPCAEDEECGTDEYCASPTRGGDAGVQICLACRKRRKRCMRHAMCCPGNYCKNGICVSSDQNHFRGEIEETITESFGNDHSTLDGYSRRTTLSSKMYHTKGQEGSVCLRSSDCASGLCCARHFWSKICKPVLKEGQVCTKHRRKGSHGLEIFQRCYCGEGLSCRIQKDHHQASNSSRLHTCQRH
Assay [10] relates to Inhibin beta A chain (activin A). The experiment in a line: small molecules binding activin A – biochemical, small-molecule microarray, 635 nm fluorescence scan, primary screen (AID 1107).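 Note: mouse activin A protein probed at 4.33 µg/mL on printed slides; score merges bound-protein fluorescence near 667 nm with spot signal-to-noise.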 The settings on record: INHBA, higher = more signal.
Assay [11] has as its system Human papillomavirus type 1a protein E7 (residues 44-93). The assay is described as follows: small molecules binding HPV E7 44-93 – biochemical, small-molecule microarray, residues 44-93, 635 nm fluorescence, primary screen (AID 1108).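 Note: E7 fragment applied at 1 µg/mL in TBST for 1 h at 4 C; score combines spot fluorescence with its signal to noise ratio.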 The settings on record: fluorescence 635 nm, higher = more signal.
The nature of assay [12]: hepatitis C replication reporter changes, two-sided – Huh7 cells, luciferase reporter, HCV replication inhibitor project, primary screen (AID 1109).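 Note: huh7 hepatoma cells harbouring a luciferase neomycin HCV replicon reporter; luciferase luminescence as measure of HCV replicon replication; test concentration not given here.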 The settings on record: Huh7 HCV replicon luciferase reporter, 48 h; higher = more signal.
Assay [13] concerns the target Left-right determination factor 2 (Homo sapiens) (UniProt O00292). The assay is described as follows: small molecules binding LEFTY2 protein – biochemical, small-molecule microarray, 635 nm fluorescence scan, primary screen (AID 1110). To be noted: higher = more signal.
Assay [14] concerns the target Calmodulin-1 (Homo sapiens) (UniProt P0DP23). The assay is described as follows: small molecules binding calmodulin-1 with EGTA – biochemical, small-molecule microarray, Cy5-labelled CALM1, profiling panel (AID 1111).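 Note: labelled calmodulin applied in Tris saline Tween buffer holding calcium plus EGTA and DTT.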 The settings on record: Cy5-CALM1 binding fluorescence, higher = more signal.
For assay [15] the target is unchanged. The experiment in a line: small molecules binding Ca-loaded calmodulin-1 – biochemical, small-molecule microarray, Cy5-labelled CALM1, plus calcium, artefact control for SMM control-protein annotation, profiling panel (AID 1112).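 Note: score merges spot fluorescence with signal to noise from triplicate slides.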 The settings on record: Cy5-CALM1 binding fluorescence, higher = more signal.
Assay [16] in a line: probe aWnt5a binding to arrayed compounds – biochemical, biotinylated probe, 635/667 nm fluorescence, primary screen (AID 1113).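 Note: score merges 667 nm fluorescence intensity with signal-to-noise per printed feature.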 To be noted: small-molecule microarray, higher = more signal.
A short description of assay [17]: probe aShh binding to arrayed compounds – biochemical, biotinylated probe, 635/667 nm fluorescence, primary screen (AID 1114).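 Note: probe is biotin-labelled aShh protein from a stem cell growth factor screen; measures binding of labelled protein to compounds printed on the slide; score merges feature fluorescence at 667 nm with signal-to-noise.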 The settings on record: small-molecule microarray, higher = more signal.
The nature of assay [18]: probe aNog binding to arrayed compounds – biochemical, biotinylated probe, 635/667 nm fluorescence, primary screen (AID 1115).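 Note: probe is biotinylated aNog protein used at 0.15 µg/mL for 1 h at 4 C; z-score combines 667 nm fluorescence of each spot with its signal to noise.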 The settings on record: small-molecule microarray, higher = more signal.
Assay [19] addresses Torsin-1A-interacting protein 1 (Homo sapiens) (UniProt Q5JTV8). The assay is described as follows: compound microarray binding of lysate hLAP1 – cell lysate, small-molecule microarray, COS7 lysate, 635/667 nm fluorescence, primary screen (AID 1116). To be noted: 635 nm fluorescence, higher = more signal.
Assay [20] deals with Alpha-bungarotoxin (Bungarus multicinctus) (UniProt P60615). The assay is described as follows: compounds binding labelled alpha-BTX control protein – biochemical, small-molecule microarray, Alexa647 label, 635/667 nm fluorescence, artefact control for SMM control protein annotation, profiling panel (AID 1117). The settings on record: alpha-BTX-A647 binding fluorescence, higher = more signal.
Chain of Alpha-bungarotoxin (Bungarus multicinctus) (P60615 whole entry, looked up): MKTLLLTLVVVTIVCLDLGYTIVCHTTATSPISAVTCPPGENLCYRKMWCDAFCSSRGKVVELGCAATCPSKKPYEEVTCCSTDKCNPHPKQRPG

For five compounds, composite z-score and z-score results are on record in PubChem BioAssay.

The structures appear in SMILES notation. Active and inactive are the calls of the source.

Chain of Follistatin-related protein 3 (Homo sapiens) (O95633 whole entry, looked up): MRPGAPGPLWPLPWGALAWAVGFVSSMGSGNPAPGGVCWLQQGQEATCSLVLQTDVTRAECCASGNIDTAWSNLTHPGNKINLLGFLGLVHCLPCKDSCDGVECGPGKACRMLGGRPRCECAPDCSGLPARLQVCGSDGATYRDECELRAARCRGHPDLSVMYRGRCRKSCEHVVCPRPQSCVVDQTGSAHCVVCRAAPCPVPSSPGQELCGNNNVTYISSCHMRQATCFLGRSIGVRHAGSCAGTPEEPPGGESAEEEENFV
Chain of Torsin-1A-interacting protein 1 (Homo sapiens) (Q5JTV8 whole entry, looked up): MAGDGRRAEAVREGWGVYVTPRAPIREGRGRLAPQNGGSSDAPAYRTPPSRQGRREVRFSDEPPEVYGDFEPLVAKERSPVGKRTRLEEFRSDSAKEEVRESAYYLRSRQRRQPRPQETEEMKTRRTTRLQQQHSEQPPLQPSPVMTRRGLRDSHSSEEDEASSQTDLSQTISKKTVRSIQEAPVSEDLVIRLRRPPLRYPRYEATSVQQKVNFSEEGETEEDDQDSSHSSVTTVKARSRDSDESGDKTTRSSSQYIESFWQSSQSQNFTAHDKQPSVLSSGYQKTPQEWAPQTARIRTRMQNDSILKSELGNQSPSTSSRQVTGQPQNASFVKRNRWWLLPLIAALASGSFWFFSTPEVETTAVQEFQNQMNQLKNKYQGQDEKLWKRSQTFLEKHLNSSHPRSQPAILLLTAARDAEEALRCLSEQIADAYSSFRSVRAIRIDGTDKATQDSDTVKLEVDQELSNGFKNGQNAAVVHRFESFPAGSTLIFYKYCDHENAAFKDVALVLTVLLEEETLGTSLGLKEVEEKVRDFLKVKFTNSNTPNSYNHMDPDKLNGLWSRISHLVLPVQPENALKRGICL
Chain of Epidermal growth factor receptor (Homo sapiens) (P00533 whole entry, looked up): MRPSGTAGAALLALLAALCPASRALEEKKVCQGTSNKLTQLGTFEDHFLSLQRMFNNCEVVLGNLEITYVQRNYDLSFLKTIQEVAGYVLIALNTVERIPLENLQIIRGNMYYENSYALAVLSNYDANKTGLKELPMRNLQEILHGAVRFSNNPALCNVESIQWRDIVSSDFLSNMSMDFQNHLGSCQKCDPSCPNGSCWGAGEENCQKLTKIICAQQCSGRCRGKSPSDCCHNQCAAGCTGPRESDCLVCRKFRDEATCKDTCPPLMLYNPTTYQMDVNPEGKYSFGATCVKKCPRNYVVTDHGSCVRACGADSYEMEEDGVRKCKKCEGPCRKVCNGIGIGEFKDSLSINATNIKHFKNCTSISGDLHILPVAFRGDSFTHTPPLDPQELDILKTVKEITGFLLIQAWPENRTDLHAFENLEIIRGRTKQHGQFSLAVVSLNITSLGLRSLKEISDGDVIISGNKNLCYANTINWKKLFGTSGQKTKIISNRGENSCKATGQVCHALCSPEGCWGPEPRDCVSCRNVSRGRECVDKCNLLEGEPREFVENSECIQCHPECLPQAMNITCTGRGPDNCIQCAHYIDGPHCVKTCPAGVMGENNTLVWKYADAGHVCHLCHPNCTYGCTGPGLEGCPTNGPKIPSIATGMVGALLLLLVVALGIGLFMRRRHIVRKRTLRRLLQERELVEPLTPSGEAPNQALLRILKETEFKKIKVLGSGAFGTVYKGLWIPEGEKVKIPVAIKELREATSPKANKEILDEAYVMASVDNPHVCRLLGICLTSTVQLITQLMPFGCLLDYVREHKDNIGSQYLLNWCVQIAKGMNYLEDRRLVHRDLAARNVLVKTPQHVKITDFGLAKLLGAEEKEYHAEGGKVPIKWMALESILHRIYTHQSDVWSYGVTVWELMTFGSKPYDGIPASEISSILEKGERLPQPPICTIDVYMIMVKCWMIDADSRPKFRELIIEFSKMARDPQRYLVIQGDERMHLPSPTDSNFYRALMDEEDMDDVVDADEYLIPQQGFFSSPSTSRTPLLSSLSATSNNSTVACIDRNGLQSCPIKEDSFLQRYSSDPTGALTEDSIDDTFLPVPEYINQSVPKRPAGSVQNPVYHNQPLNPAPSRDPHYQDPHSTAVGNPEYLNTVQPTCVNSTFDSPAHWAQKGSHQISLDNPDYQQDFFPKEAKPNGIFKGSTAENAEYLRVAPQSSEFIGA
Chain of Left-right determination factor 2 (Homo sapiens) (O00292 whole entry, looked up): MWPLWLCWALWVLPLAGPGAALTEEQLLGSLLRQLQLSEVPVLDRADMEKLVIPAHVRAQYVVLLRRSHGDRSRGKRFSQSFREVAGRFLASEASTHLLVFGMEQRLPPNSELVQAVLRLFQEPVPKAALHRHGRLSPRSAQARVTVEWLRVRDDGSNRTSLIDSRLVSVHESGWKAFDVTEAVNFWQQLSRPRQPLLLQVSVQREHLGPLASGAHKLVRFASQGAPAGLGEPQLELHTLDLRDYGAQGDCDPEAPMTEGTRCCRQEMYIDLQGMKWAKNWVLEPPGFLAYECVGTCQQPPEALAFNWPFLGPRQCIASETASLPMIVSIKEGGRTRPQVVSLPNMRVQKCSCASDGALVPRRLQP

With `O=C1NC(=O)C2C1C=CC(C(O)c1ccccn1)N2Nc1ccc(Cl)cc1Cl` (stereo not given), the composite z-score in [1] is 0.827; in [2], 0.315; in [3], 0.717; in assay [5], 0.0551; in [6], -0.0767; in assay [7] it was 0.107. The composite z-score is -0.196 in [8]; -0.35 in [9]; 0.386 in [10]; 0.553 in assay [11]; 0.0905 in assay [13]; 1.46 in [14]. Besides, the composite z-score in assay [15] is 0.819; in assay [16], -0.16; in [17], 0.171; in [18], 0.383; in [19] it was 0.422; in assay [20] it was -0.0671. In addition, the z-score in assay [4] is 1.54 (inactive); in [12], 0.812.

In the case of `CCC(CC)C(O)C1C=CC2C(=O)N(c3ccccc3)C(=O)C2N1Nc1ccc([N+](=O)[O-])cc1` (stereo not given), the composite z-score came to 0.629 in assay [1]; 1.02 in [2]; 0.638 in assay [3]; 0.632 in assay [5]; 1.21 in assay [6]; 0.102 in [7]. The composite z-score in assay [8] was 0.393; in assay [9], -0.351; in [10] it was 0.761; in [11] it was 1.47; in [13] it was -0.139; in assay [14], 1.27. In addition, the composite z-score worked out at 0.717 in assay [15]; 0.152 in [16]; 0.04 in assay [17]; 0.0323 in assay [18]; 0.0001 in assay [19]; 1.42 in [20]. Also, the z-score in assay [4] was -0.16 (inactive); in assay [12] it was -0.451.

On to `CO[C@H]1O[C@H](CO)[C@@H](OC(=O)Nc2cccc(F)c2)[C@H](OC(=O)Nc2ccccc2-c2ccccc2)[C@H]1OC(=O)Nc1ccccc1-c1ccccc1`, for which the composite z-score in [1] stood at 1.26; in assay [2], 0.255; in [3] it was 0.735; in [5] it was 1.46; in assay [6], 1.33; in [7] it was 0.321. Also, the composite z-score in [8] was determined as 1.3; in assay [9] it was 0.585; in assay [10], 0.664; in [11] it was 1.48; in [13], 0.494; in assay [14], 0.88. Also, the composite z-score in assay [15] is -0.305; in [16], 0.0692; in assay [17], -0.0977; in [18], 0.895; in [19], 1.09; in assay [20], 0.816. Besides, the z-score was 4.28 (inactive) in assay [4] and -3.82 in assay [12].

Take `COCCCNC(=O)[C@@]1(c2ccc([N+](=O)[O-])cc2)CC(=O)N(C(C)C)[C@@H]1c1ccc(CO)cc1`: the composite z-score in assay [1] is 0.0788; in assay [2] it was 0.46; in assay [3], 0.8; in assay [5], -0.512; in assay [6] it was -0.63; in assay [7] it was 0.608. Moreover, the composite z-score was 0.373 in assay [8]; 0.289 in [9]; 1.07 in assay [10]; -1.48 in assay [11]; -0.195 in assay [13]; -1.61 in assay [14]. Besides, the composite z-score was -0.129 in assay [15]; 0.0559 in [16]; -0.211 in [17]; -0.261 in [18]; 1.94 in assay [19]; 1.88 in [20]. In addition, the results for the z-score in [4] and in assay [12] were 0.0532 (inactive) and 0.198, respectively.

For `CC(C)C(CO)N1C(=O)[C@@H]2[C@H]3C(=O)OCC=C[C@H]3OC23C=CCN(C(C)(C)C)C(=O)[C@@H]13` (stereo not given in full), the composite z-score in assay [1] is 1.45; in assay [2], -0.293; in assay [3] it was -0.348; in assay [5] it was -1.07; in assay [6], -1.57; in [7], -0.257. Further, the composite z-score in assay [8] was -0.21; in [9] it was -0.181; in assay [10], 0.83; in assay [11], -1.27; in assay [13] it was -0.15; in assay [14] it was -0.907. The composite z-score was -1.43 in assay [15]; -0.204 in assay [16]; 0.0725 in [17]; -0.133 in assay [18]; -0.809 in [19]; -0.0022 in assay [20]. Moreover, the z-score in [4] was 0.454 (inactive); in assay [12], -0.425.
